What all share (set-up): scale not given: direction of the effect not stated beside the values
Assay [1] deals with Protein translocase subunit SecA (Escherichia coli (strain K12)) (UniProt P10408). Description: Assay to Identify E. coli SecA ATPase Inhibitors. Particulars: 30 µM. The assay is classed as functional.
The target in assay [2] is T1, Ubiquitin-activating enzyme e1, putative (Leishmania donovani (strain BPK282A1)) (UniProt E9BSI1).
T1 sequence (whole entry): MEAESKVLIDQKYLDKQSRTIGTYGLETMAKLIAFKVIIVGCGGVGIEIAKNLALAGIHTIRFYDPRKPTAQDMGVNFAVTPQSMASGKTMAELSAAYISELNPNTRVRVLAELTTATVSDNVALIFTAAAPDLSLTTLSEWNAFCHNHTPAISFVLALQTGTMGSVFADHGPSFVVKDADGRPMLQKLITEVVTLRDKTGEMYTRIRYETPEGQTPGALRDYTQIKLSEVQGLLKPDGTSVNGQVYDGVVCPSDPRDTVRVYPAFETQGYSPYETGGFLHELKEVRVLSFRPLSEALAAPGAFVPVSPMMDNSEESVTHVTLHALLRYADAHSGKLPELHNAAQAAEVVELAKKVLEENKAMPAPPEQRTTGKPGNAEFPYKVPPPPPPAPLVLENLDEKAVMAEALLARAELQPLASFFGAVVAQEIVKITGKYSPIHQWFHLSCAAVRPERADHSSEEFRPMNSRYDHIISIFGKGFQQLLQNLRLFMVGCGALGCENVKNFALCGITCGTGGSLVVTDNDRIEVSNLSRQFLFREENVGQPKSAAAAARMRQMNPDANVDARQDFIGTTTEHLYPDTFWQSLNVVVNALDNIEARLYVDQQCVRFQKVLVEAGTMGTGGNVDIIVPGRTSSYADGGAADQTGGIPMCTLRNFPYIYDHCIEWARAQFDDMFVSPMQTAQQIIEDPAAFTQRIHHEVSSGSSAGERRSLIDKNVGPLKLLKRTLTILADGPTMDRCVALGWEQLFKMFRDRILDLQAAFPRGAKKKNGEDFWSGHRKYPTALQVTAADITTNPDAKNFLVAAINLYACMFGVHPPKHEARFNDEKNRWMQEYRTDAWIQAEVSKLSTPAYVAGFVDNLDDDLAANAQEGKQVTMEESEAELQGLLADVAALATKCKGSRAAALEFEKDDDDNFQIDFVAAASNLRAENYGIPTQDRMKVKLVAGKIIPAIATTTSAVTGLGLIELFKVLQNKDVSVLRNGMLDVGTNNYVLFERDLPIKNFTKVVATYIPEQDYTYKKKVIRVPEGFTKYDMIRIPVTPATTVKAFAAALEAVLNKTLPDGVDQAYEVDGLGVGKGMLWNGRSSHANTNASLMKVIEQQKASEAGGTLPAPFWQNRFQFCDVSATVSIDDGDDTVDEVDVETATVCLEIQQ
Briefly: Leishmania donovani Ubiquitin Activating Enzyme (LdE1). The assay is classed as functional. As to conditions: 30 µM.

The target of assay [3] is AMP-activated protein kinase, AMPK (Homo sapiens) (UniProt P54646+O43741+P54619+Q9UGJ0+Q9Y478+Q13131+Q9UGI9). Briefly: AMP-dependent Kinase enzyme assay. An in vitro enzyme assay that detects ADP turnover that is directly proportional to AMPK activity. This uses naive AMPK that is activated during the assay with MK-8722. The assay is classed as functional. Particulars: 30 µM.

Assay [4] concerns the target Sialic acid-binding Ig-like lectin 9 (Homo sapiens) (UniProt Q9Y336). Description: Hs-Siglec9 ALPHAscreen SOP 20170721. As to conditions: 10 µM.
In assay [5] the test system is Trypanosoma cruzi. Briefly: Trypanosoma cruzi phosphomannomutase and mannose-1-phosphate guanylyltransferase assay. The assay is classed as functional. As to conditions: 10 µM.
Assay [6] addresses T2, Arginase-2, mitochondrial (Homo sapiens) (UniProt P78540).
T2 sequence (whole entry): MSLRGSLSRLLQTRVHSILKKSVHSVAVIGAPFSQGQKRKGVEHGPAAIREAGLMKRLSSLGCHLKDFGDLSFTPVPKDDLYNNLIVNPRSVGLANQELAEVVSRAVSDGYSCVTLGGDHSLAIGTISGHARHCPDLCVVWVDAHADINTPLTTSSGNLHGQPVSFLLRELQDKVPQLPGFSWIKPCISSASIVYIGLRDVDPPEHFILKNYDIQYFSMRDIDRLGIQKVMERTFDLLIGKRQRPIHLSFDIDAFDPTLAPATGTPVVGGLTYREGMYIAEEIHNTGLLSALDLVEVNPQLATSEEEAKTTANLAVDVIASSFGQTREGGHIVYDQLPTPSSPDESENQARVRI
Description: in vitro enzyme assay to detect the production of urea directly proportional to the activity of Arginase II. Further: in the data most compounds retested in dose-response had high values. The assay is classed as functional. As to conditions: 33.3 µM.

For assay [7], the target named is T3, Proteasome subunit beta (Trypanosoma cruzi) (UniProt O96673).
T3 sequence (whole entry): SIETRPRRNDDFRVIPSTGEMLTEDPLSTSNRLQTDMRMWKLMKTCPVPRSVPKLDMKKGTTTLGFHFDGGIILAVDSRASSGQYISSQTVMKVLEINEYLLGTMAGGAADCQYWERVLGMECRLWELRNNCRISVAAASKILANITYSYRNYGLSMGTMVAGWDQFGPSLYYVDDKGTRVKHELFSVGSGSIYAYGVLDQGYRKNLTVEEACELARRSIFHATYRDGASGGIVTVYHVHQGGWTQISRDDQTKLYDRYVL
Briefly: Trypanosoma cruzi proteasome chymotrypsin-like activity (TcProtChymo) assay. Further: in the data most compounds retested in dose-response had high values. The assay is classed as functional. As to conditions: 9.37 µM.

For assay [8], the species on record is Homo sapiens. Briefly: To identify inhibition of the IFN signalling (Jak-Stat) pathway via expression of an eGFP reporter gene under the control of an IFN-stimulated response element (ISRE) containing MxA promoter. Particulars: 30 µM. The assay is classed as functional. For orientation: In a reporter assay the amount or activity of a reporter protein is the signal.

For assay [9], the target named is T4, Tyrosyl-tRNA synthetase, putative (Trypanosoma cruzi (strain CL Brener)) (UniProt Q4DSP6).
T4 sequence (whole entry): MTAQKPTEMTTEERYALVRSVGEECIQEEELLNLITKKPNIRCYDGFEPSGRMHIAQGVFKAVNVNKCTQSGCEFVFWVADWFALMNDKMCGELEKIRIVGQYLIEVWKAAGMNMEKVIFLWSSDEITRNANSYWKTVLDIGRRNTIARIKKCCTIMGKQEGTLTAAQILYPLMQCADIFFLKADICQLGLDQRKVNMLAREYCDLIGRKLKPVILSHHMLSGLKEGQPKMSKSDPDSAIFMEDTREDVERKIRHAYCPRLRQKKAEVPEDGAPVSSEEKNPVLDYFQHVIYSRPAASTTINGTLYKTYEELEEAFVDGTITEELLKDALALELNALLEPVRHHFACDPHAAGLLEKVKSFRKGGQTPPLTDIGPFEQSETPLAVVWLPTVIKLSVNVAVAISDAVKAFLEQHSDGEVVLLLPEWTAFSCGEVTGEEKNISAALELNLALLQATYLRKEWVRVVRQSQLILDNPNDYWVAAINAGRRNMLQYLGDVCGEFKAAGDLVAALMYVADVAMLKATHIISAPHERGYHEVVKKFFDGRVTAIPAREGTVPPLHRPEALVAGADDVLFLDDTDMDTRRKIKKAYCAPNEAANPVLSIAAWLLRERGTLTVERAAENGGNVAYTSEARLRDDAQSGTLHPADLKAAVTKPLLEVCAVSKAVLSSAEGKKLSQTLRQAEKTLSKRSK
Description: Trypanosoma cruzi tyrosyl tRNA synthetase (TcYRS) _High Tyrosine SOP. Further: in the data most compounds retested in dose-response had high values. The assay is classed as functional. As to conditions: 30 µM.

In assay [10] the target is T4, Tyrosyl-tRNA synthetase, putative (Trypanosoma cruzi (strain CL Brener)). Description: Trypanosoma cruzi tyrosyl tRNA synthetase (TcYRS) SOP. The assay is classed as functional. As to conditions: 30 µM.
The target in assay [11] is Chromo domain-containing protein 1 (Saccharomyces cerevisiae (strain ATCC 204508 / S288c) (Baker's yeast)) (UniProt P32657). Briefly: ScCHD-1 Enzyme Inhibition Assay. Further: in the data most compounds retested in dose-response had high values. The assay is classed as functional. Particulars: 30 µM.
Chain of Chromo domain-containing protein 1 (Saccharomyces cerevisiae (strain ATCC 204508 / S288c) (Baker's yeast)) (P32657 whole entry, the tested form may be a part): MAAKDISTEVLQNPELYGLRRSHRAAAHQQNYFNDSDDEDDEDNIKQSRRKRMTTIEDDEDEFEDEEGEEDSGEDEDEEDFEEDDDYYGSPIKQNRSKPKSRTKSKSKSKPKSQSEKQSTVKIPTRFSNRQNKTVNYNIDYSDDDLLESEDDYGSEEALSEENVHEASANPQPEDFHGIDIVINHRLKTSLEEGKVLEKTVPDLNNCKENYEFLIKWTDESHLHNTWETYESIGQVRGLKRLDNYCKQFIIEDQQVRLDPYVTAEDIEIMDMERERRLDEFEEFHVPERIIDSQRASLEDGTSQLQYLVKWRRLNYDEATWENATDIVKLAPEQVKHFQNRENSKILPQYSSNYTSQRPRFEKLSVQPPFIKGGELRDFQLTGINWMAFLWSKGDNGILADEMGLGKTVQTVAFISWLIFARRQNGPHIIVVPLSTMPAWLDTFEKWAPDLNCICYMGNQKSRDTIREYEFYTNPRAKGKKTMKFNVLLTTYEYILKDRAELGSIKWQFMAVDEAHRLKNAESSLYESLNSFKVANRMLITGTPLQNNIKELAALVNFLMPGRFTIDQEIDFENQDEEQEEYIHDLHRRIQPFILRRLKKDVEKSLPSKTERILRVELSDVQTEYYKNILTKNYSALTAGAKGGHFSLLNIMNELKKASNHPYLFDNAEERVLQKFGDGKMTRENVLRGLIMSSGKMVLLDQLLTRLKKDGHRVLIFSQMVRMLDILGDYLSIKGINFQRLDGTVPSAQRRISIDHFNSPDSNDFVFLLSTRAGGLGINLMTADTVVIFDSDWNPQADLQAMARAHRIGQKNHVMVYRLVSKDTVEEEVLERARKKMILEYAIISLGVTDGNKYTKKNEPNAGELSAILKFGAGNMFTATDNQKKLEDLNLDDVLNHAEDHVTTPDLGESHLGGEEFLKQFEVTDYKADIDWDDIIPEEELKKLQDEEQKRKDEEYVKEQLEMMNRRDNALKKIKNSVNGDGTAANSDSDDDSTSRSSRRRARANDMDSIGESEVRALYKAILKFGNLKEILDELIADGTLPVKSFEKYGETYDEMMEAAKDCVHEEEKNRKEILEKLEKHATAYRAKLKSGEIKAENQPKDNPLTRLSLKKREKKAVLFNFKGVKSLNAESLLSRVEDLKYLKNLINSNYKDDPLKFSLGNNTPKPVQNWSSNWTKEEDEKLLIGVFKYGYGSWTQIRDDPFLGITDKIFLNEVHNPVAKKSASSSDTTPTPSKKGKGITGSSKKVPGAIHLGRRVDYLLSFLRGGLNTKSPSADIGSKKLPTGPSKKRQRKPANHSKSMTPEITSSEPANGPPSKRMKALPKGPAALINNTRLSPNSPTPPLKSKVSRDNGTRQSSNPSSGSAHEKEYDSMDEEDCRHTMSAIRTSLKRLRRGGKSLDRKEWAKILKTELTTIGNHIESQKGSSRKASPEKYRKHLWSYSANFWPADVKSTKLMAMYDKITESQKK

For some of these results: Results with a measured potency or affinity are listed apart.

Chain of Protein translocase subunit SecA (Escherichia coli (strain K12)) (P10408 whole entry): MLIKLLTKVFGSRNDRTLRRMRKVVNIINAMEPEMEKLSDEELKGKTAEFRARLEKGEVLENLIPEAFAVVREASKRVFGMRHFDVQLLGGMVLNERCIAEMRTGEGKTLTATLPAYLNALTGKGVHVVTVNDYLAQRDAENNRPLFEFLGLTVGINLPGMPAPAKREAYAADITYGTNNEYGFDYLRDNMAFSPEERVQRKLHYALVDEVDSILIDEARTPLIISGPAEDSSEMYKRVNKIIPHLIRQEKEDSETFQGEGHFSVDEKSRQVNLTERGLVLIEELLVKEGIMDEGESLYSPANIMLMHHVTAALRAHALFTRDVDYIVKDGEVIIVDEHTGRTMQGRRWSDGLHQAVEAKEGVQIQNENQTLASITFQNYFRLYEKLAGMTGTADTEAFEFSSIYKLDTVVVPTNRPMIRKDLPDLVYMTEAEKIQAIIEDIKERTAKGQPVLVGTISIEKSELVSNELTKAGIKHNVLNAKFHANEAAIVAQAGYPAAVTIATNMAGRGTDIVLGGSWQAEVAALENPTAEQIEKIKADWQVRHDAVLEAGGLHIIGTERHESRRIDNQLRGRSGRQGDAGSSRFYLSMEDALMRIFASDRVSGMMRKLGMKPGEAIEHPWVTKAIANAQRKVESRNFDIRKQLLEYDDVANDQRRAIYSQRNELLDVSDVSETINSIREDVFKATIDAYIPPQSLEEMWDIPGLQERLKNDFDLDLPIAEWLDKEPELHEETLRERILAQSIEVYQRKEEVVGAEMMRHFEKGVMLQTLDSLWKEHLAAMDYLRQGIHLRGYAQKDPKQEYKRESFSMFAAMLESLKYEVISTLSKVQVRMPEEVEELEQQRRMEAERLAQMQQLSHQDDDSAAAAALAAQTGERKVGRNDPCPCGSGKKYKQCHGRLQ
Chain of Sialic acid-binding Ig-like lectin 9 (Homo sapiens) (Q9Y336 whole entry): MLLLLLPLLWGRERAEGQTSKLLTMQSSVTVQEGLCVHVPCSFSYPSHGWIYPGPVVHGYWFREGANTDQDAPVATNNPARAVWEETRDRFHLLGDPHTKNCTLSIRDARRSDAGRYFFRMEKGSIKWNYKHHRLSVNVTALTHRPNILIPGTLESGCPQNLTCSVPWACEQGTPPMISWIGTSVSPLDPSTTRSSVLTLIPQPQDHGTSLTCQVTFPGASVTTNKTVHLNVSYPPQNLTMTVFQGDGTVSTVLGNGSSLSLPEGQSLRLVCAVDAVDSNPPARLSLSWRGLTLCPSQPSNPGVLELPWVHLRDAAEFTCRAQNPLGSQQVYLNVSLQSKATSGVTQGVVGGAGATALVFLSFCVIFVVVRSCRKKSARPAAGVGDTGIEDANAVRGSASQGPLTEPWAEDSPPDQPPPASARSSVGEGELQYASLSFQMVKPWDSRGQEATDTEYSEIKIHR

As for `OCC1CCCN1c1cc(N2CCC(OC3CCCC3)CC2)ncn1` (stereo unspecified), the Percent Effect in [1] is -0.479%; in assay [2], 23.4%; in assay [3] it was -10.1%; in [4], -5.43%; in [5], 3.04%; in [6], 2.32%. Further, the Percent Effect in assay [7] is 15.8%; in assay [8], -7.13%; in [9], 7.62%; in assay [10], 23.5%; in [11] it was -22.6%.

In the case of `N#Cc1ncn(CCC(=O)Nc2ccc(Cl)cc2F)n1`, the Percent Effect was 1.65% in assay [1]; 8.22% in assay [2]; -0.288% in [3]; 4.01% in [4]; 1.39% in assay [5]; -1.6% in [6]. Further, the Percent Effect is 18.4% in assay [7]; 30.7% in assay [8]; 11.5% in [9]; 21% in assay [10]; -1.18% in assay [11].

For `NC(=O)CSCC(=O)N1CCc2cc(Cl)cc(Cl)c2C1`, the Percent Effect is -5.75% in [1]; 15.6% in assay [2]; 4.28% in assay [3]; 36.8% in [4]; 6.98% in assay [5]; -57.9% in assay [6]. Besides, the Percent Effect in assay [7] is 9.15%; in assay [8] it was -7.69%; in [9] it was 3.23%; in assay [10], 8.64%; in assay [11], -8.22%.

On to `Cc1nc(N(C)C)nc2c1COCC21CCN(C(=O)NC(C)C)C1` (stereo unspecified), for which the Percent Effect in [1] is -5.29%; in assay [2], 0%; in [3], -0.0672%; in assay [4] it was 2.32%; in [5] it was 2.15%; in [6], -2.08%. For the same molecule, the Percent Effect is 4.82% in [7]; -1.11% in assay [8]; 0.99% in assay [9]; 18.3% in [10]; -4.61% in assay [11].

Take `O=C(c1ccc(Br)o1)N1CCCCC1Cn1cccn1` (stereo unspecified): the Percent Effect was -1.08% in [1]; 2.7% in assay [2]; -1.88% in assay [3]; 12.6% in [4]; 0.279% in [5]; 0.924% in assay [6]. The Percent Effect in assay [7] is 15.3%; in assay [8], 18.2%; in [9], 0.99%; in [10], 3.66%; in assay [11], 0.762%.

Turning to `O=C(c1ccc[nH]1)N1CCC2(CC1)C(=O)Nc1ccccc12`, the Percent Effect was -3.56% in assay [1]; 16.2% in assay [2]; -2.52% in assay [3]; 18% in assay [4]; 6.35% in assay [5]; 4.22% in assay [6]. For the same molecule, the Percent Effect in [7] is 10.7%; in [8] it was -3.84%; in assay [9], 5.38%; in assay [10] it was 23.5%; in assay [11], -5.84%.

For the molecule `Nc1cc(CCCNC(=O)NC2CC2)nn1-c1ccccc1`, the Percent Effect was -3.6% in assay [1]; 5.48% in assay [2]; 1.41% in [3]; -7.75% in assay [4]; -6.27% in [5]; -6.82% in [6]. Also, the Percent Effect is 14.7% in assay [7]; 3.12% in assay [8]; 0% in assay [9]; 5% in [10]; -2.26% in assay [11].

In the case of `N#Cc1cc(NC(=O)C2CC=CC2)ccc1N1CCC(O)CC1`, the Percent Effect is -3.63% in assay [1]; 2.7% in assay [2]; -2.38% in [3]; 4.36% in [4]; -0.193% in assay [5]; 1.91% in assay [6]. The Percent Effect was 7.41% in [7]; 0.178% in assay [8]; 2.65% in assay [9]; 7.32% in assay [10]; -2.26% in assay [11].

`Cc1cc(NC(=O)NCC(C)O)n(C)n1` (stereo unspecified): the Percent Effect in assay [1] was -5.54%; in assay [2] it was 10.5%; in assay [3] it was -8.37%; in [4] it was 7.06%; in assay [5] it was 5.64%; in [6], 0%. The Percent Effect in [7] was 12.2%; in [8], -5.12%; in assay [9], 2.45%; in assay [10] it was 12.2%; in assay [11], -14.2%.

Turning to `CC(C)n1c(=O)nc2n1C(=O)N(c1ccc(F)cc1)C2`, the Percent Effect in assay [1] was -3.14%; in assay [2], 13.2%; in [3] it was 0.365%; in assay [4], 6.05%; in assay [5], 0.682%; in assay [6], -2.37%. Also, the Percent Effect was 13.9% in assay [7]; -9.89% in [8]; 4.25% in [9]; 7.79% in [10]; -5.52% in assay [11].

On to `Cc1cc2n(n1)CC(CNCc1ccc(-n3cccn3)nc1)CN2` (stereo unspecified), for which the Percent Effect in assay [1] is -1.63%; in assay [2] it was 5.26%; in assay [3] it was -8.03%; in assay [4], 8.37%; in assay [5] it was 13.2%; in assay [6], -0.766%. The Percent Effect in [7] is 7.69%; in [8], 1.93%; in assay [9], 11.3%; in assay [10] it was 21.9%; in assay [11], -9.89%.

The values above are taken from ChEMBL document CHEMBL3988442, “University of Dundee, Small-Polar-MMV Screening Library” (2021).
